For the test, the system named is VDR:RXRa (NR concentration 270 nM, RXRa partner concentration 90 nM). Kind of test: PBM binding z-score (relative to random genomic background probes); higher = stronger binding; sequences stand for … in GC…GCGATTGACAGCGTAGAATGAAGG
The method, then:
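Protein-binding microarray (Agilent 4x180K custom design, double-stranded 60-nt probes: 5' GC cap, 34-nt variable region, 24-nt constant primer region; full probe sequence given). Purified or IVT nuclear receptor:RXRα heterodimers (3:1 NR:RXRα, mostly 270:90 nM) or homodimers were incubated for 1 h in PBS with 2% milk and no ligand, then detected with Alexa488 antibodies. Fluorescence from o1-orientation probes (~5 replicates averaged) was converted to z-scores against 500 random hg19 background probes. Variable regions are seed direct-repeat (DR0–DR5) sites, all their single-nucleotide variants and half-site ablations.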
Consider GAGACTGGGGCAAAGCAGGTTACCATAAGGTTGG, for which the PBM binding z-score was determined as 0.398.

TCGAGTAGGTTAGTTGGGGCATTCAGCCAACATA showed a PBM binding z-score of 0.811.

The sequence AATACAGGGTCACTAGGCCAGGGTAGGTACGAAT came in with a PBM binding z-score of 4.

With CCTTACGGGTCAAGCTTATAGCACGGGTGGTACG, the PBM binding z-score stood at 3.11.

CAACCTAGGTCAAAGGTCAAAGTCGAGCCAACCA displayed a PBM binding z-score of 7.01.

For TCTTGTAGATCAAGCAGGTTTAGAAAGCCTGAGT, the PBM binding z-score amounted to 0.444.

TCACACAGGTGAAGGTAACTCAGGTACGCAGTCG gave a PBM binding z-score of 0.751.

In turn, ACCGACAGGTGATGAAGGTAACTCAGGCTATCAT came in with a PBM binding z-score of -0.148.

As for ATCGACAGGTCGAAGGTGAGTATACCCACCCGAA, the PBM binding z-score amounted to 0.627.

With TCTGCTAGGTCAGTTGGTAAGCTAACGAGCTGCC, the PBM binding z-score was -0.00155.

In turn, TCTAGTTGGTCACGGAAGTCACACACGACGGGTA displayed a PBM binding z-score of 0.891.

In turn, TCTCGGAGGACACGAAGGTCAGAGATTTCCAGAG registered a PBM binding z-score of 2.26.

In turn, TGAATGAGGTTATAAGATCAGTGAACGTTGCAAA gave a PBM binding z-score of 1.14.

Regarding CAAACTAGGTTACAGAGGTCAAAGTCCGTGCGTA, the PBM binding z-score was 7.06.

For ATCTCGAGGTAAAGATAGTTCAGTGAATGCAAAT, the PBM binding z-score is 1.23.

CTCGAAAGGTCGGTTGGGGTGAGTATACGGATAA gave a PBM binding z-score of 3.24.

In turn, TAGCCTAGGTCATTCAGGGGCCAGTAGAGAAAGC registered a PBM binding z-score of 3.24.

The sequence TAGCCTAGGTCAGATCGCGCCAGTATACGCTATA gave a PBM binding z-score of 0.314.

Regarding TCATATAGGTATAGGTGAAAGTCGAACGATATGA, the PBM binding z-score is 0.632.

As to TCTAGTAGTTGAAGGGCAACCGACGAGTCCGTTT, the PBM binding z-score was determined as 0.266.

As to CCCACTGGGCCACGAAAGGTCATTGATTCAGTGA, the PBM binding z-score was 4.18.

In turn, TCTAGCAGGCCAGAGGTTCACTCAAGAGGTACGG displayed a PBM binding z-score of 0.704.

For ATCTCTAGGTAAAAGTACAGTGAATCCCGAGGAT, the PBM binding z-score was -0.148.

Consider CCTCGGAGGAGAACAGGAGGTCAGAGCTGCCAGA, for which the PBM binding z-score worked out at 1.29.

AGAAAGAGGGCAATGAGTTGATAGCACGGGTGGC registered a PBM binding z-score of 5.59.

The sequence TGAATGAGGTTAAAGCTCAGGGAACGTGGCGTCG returned a PBM binding z-score of 1.14.

As to AGAATGAGGTTATTAAGCTCAGGGAATTGCGGTC, the PBM binding z-score was found to be 1.38.

For TCGCGGAGGACACGAAAGGTCAGAGCTCGACATC, the PBM binding z-score was 3.13.

The sequence ATCGAAACGTCGAGGTGAGTATAGAGAAAGGGAA displayed a PBM binding z-score of -0.325.

For ACTAGCAGGCCAAGTTTGGATCACTCAAACAAAG, the PBM binding z-score is -0.621.

With TCCTATAGGTAAAGGTGAAAGTCGAACGATATGA, the PBM binding z-score worked out at 0.86.

In the case of TCATATAGGTAAACAGGTGACAGTCCGTAAGTTA, the PBM binding z-score is 0.94.

Take ATATGTAGGTTAGCTGGGGTCAATCAGACTAGGC: the PBM binding z-score came out at 5.46.

Turning to TTACCTAGGTGAAGGTCGTTGATCCCTCTGTAGA, the PBM binding z-score was determined as 1.06.

TGAATGAGGTTAAAGAGCAGGGAACGTGGCGTCG gave a PBM binding z-score of 1.4.

In the case of TCTCGGAGGAAACGAAGGTCAGAGCTTTCCAGAG, the PBM binding z-score came out at 0.66.

The sequence ATATGTAGGTTAAGGGTCATTCTGGTTGGTTCGC showed a PBM binding z-score of 4.92.

For the sequence AGAACGTGGGCAATGAGTTGATAGCACGGGTGGC, the PBM binding z-score turned out to be 0.69.

As to TCATATAGTTAATACAGGTGAAAGTCGGCATCTA, the PBM binding z-score stood at 1.26.

CCTTACGGGTCACTCCAGGTTATAGTATCGGAGT came in with a PBM binding z-score of 4.39.

Source of the values: the supplement of paper PMC6555819.
